Here are results for 31 targets from the supplement of paper PMC10849652.

Of roughly 8,800 targets only a part is listed; those with a hit were picked by preference. About 0.5% of all pairs of compound and target were hits.

Sequence of UniProt O60337 (O60337 whole entry, looked up): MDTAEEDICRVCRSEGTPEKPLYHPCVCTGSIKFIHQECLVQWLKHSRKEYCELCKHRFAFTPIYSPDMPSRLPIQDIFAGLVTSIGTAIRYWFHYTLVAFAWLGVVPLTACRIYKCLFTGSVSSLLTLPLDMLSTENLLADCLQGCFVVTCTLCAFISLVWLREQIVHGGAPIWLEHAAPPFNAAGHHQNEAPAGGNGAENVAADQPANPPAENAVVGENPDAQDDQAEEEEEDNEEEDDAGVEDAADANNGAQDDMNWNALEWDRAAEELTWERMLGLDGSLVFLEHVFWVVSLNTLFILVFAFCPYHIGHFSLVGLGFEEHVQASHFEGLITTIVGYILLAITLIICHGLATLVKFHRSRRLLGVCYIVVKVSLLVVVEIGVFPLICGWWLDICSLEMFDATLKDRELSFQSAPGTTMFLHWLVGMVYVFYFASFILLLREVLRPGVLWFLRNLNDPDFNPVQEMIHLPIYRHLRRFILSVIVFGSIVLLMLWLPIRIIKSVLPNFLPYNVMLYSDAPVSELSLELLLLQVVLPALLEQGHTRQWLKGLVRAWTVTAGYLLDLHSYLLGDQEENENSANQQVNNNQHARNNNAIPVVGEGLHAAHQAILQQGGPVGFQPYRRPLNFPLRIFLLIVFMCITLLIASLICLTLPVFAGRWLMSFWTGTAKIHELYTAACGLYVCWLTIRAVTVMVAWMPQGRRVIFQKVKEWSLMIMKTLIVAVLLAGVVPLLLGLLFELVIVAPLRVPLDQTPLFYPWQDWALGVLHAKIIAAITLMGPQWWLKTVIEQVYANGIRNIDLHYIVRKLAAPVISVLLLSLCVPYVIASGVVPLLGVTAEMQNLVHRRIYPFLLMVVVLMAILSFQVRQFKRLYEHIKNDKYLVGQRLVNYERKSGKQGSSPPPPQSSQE
Sequence of UniProt Q9NWR8 (Q9NWR8 whole entry, looked up): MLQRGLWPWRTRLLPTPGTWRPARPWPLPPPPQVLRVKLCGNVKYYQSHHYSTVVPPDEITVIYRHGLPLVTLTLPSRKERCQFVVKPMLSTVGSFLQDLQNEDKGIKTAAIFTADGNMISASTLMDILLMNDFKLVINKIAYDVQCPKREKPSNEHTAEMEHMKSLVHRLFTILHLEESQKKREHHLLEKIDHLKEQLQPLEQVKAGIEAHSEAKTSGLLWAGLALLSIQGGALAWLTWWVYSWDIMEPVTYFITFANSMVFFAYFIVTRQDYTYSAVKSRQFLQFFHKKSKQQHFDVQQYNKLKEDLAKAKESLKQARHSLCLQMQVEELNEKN
Sequence of UniProt Q6ZRQ5 (Q6ZRQ5 whole entry, looked up): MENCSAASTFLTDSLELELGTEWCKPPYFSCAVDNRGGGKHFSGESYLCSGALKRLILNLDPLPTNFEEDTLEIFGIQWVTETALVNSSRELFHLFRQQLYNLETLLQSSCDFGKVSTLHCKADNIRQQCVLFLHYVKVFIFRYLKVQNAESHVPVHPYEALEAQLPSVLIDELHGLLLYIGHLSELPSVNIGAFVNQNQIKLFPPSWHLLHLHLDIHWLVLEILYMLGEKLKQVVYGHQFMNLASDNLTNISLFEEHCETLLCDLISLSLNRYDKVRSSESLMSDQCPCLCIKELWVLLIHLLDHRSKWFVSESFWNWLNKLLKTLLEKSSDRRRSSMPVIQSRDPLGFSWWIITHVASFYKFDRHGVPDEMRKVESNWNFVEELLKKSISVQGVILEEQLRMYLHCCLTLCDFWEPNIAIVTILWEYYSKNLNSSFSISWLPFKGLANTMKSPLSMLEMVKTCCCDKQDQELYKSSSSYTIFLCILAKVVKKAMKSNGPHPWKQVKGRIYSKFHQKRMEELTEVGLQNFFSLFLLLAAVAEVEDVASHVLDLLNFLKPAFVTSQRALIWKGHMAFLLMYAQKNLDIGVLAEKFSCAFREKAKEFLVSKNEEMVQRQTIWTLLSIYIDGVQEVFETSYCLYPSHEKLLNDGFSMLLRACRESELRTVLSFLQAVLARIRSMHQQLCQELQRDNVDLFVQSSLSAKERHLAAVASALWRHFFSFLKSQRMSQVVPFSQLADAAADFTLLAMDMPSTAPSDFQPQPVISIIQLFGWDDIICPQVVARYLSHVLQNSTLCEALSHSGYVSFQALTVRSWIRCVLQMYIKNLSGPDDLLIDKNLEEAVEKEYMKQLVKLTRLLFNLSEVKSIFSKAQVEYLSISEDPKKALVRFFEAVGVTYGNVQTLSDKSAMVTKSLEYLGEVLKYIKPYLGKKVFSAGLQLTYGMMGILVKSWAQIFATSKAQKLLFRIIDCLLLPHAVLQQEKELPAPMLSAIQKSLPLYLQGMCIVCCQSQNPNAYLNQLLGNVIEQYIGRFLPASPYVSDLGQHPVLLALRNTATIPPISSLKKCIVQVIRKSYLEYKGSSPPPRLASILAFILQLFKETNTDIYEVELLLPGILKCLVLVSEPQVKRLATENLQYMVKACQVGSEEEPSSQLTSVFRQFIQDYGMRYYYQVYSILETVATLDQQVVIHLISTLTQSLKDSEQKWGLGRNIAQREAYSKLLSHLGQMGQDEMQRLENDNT
Sequence of UniProt P53667 (P53667 whole entry, looked up): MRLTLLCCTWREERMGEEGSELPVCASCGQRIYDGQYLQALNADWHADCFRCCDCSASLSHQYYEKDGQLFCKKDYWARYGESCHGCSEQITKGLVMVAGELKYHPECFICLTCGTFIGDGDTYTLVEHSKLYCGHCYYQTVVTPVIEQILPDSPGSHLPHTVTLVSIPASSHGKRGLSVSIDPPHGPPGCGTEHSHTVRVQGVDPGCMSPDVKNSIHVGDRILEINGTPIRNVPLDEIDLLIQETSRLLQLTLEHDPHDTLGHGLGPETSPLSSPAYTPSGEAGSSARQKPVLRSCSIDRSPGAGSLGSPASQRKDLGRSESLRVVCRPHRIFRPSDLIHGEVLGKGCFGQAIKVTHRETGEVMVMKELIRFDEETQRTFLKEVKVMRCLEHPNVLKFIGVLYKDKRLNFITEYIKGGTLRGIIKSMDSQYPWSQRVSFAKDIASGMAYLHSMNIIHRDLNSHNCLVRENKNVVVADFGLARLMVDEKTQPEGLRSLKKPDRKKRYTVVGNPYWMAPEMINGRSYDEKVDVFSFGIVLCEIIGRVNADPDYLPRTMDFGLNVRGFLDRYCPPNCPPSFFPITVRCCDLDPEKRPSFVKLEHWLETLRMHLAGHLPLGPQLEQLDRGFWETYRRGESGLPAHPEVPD
Sequence of UniProt Q8N5J2 (Q8N5J2 whole entry, looked up): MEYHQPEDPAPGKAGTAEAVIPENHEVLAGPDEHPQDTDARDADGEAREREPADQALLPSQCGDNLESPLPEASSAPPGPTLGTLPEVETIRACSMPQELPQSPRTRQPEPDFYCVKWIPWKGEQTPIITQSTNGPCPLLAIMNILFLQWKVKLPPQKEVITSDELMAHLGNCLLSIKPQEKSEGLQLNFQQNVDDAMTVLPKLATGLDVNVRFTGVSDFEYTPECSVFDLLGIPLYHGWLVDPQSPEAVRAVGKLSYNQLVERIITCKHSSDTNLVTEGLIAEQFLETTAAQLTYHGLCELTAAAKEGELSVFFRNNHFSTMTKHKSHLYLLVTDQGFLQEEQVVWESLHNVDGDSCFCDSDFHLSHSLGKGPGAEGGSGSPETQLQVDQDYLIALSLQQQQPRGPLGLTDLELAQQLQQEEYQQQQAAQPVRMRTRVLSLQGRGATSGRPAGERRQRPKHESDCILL
Sequence of UniProt P08473 (P08473 whole entry, looked up): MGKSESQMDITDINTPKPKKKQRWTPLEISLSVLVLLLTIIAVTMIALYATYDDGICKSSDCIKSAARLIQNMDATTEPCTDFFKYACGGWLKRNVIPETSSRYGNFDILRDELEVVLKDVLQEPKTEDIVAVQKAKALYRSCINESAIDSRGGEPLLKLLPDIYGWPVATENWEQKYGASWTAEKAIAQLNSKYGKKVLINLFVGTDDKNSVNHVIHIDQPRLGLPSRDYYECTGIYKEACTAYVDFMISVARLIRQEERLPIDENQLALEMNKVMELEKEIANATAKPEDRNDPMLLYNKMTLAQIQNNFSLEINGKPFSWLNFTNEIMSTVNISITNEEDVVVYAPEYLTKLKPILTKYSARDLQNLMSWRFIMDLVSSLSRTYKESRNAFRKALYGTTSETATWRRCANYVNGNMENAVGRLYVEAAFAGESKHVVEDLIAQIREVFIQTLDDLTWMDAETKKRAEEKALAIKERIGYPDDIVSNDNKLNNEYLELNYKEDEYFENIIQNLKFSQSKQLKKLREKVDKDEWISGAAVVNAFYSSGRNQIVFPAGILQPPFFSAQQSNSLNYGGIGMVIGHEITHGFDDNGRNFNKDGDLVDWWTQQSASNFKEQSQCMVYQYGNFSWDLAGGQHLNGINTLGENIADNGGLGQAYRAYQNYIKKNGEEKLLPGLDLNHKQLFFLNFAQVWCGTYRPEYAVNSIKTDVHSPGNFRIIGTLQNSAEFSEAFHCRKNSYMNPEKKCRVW
Sequence of UniProt Q8WXB1 (Q8WXB1 whole entry, looked up): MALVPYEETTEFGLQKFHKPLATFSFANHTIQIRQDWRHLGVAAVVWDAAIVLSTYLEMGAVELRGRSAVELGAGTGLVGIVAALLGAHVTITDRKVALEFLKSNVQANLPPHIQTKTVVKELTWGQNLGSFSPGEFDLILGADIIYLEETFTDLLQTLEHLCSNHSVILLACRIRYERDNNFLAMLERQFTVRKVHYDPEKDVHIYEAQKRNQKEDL
Sequence of UniProt Q9H204 (Q9H204 whole entry, looked up): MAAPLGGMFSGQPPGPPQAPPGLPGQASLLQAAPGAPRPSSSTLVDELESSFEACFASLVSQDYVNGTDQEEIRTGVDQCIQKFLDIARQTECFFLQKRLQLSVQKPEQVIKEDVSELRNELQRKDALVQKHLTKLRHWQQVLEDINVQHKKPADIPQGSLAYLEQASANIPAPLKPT
Sequence of UniProt Q16553 (Q16553 whole entry, looked up): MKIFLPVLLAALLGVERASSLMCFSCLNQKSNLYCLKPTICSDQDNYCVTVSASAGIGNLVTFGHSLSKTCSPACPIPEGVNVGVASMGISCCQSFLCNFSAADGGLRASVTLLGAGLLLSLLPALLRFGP

Compound in the first assay: COC(=O)[C@H](CCSC)NC(=O)C1=C(C=C(C=C1)NC[C@H](CS)N)C2=CC=CC=C2
Description: log2 fold change, soluble protein after heating vs DMSO (PISA); higher = thermal stabilisation; K562 lysate, 10 uM; active = over 0.2 and 3.5 SD of the protein, either way, in both replicates (recomputed). The method in brief:
(§1)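 Following dounce homogenisation of K562 pellets in PBS pH 7.4 with 1 mM MgCl2, crude extract at 1 mg/mL protein was incubated for 30 min with 10 μM compound. Aliquots were then heated for 3 min over 48°C-58°C and pooled, NP-40 was added to 0.5% at 4°C, and soluble protein was recovered as the supernatant at 21,000xg for 90 min. Channel-sum-equalised TMTpro 16plex LC-MS/MS quantified this protein. Each value, from duplicates, is a log-two fold change in thermal stability relative to solvent controls.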
As for MAP4K4 isoform 3 (UniProt O95819), the log2 fold change was -0.014 (inactive).

On to MINDY1 isoform 3 (UniProt Q8N5J2), for which the log2 fold change is -0.053 (inactive).

For the target LRRC7 (UniProt Q96NW7), the log2 fold change was 0.026 (inactive).

For the target MAPK7 (UniProt Q13164), the log2 fold change was -0.114 (inactive).

MAP3K6 (UniProt O95382): the log2 fold change is -0.031 (inactive).

Compound in a further assay: COc1cc(Nc2ncc3c(n2)-c2ccc(Cl)cc2C(c2c(F)cccc2OC)=NC3)ccc1C(=O)O [alisertib]
Described as above. A digest of the protocol: as §1
LGALS3BP (UniProt Q08380): the log2 fold change is -0.074 (inactive).

As for MRPL22 (UniProt Q9NWU5), the log2 fold change was -0.003 (inactive).

For MAPKAP1 (UniProt Q9BPZ7), the log2 fold change was -0.094 (inactive).

As for KRIT1 (UniProt O00522), the log2 fold change is 0.038 (inactive).

As to KLHL12 isoform 2 (UniProt Q53G59), the log2 fold change was 0.023 (inactive).

Take MEX3A (UniProt A1L020): the log2 fold change is -0.097 (inactive).

As for MAPK12 (UniProt P53778), the log2 fold change was -0.114 (inactive).

For the target MRC2 (UniProt Q9UBG0), the log2 fold change was -0.075 (inactive).

As to MARCHF6 (UniProt O60337), the log2 fold change is -0.321 (inactive).

For MCUB (UniProt Q9NWR8), the log2 fold change was 0.121 (inactive).

As for MMS22L (UniProt Q6ZRQ5), the log2 fold change is -0.004 (inactive).

In the case of LIMK1 (UniProt P53667), the log2 fold change was -0.261 (inactive).

As for MCMBP isoform 2 (UniProt Q9BTE3), the log2 fold change was 0.067 (inactive).

LY6E (UniProt Q16553): the log2 fold change was 0.029 (inactive).

With MAP4 isoform 5 (UniProt P27816), the log2 fold change is 0.047 (inactive).

For MINDY1 isoform 3 (UniProt Q8N5J2), the log2 fold change was 0.001 (inactive).

For the target MED28 (UniProt Q9H204), the log2 fold change is 0.011 (inactive).

In the case of MME (UniProt P08473), the log2 fold change was -0.079 (inactive).

Take KIF21A (UniProt H0YI78): the log2 fold change was -0.003 (inactive).

For MAPK3 (UniProt H0YEX6), the log2 fold change was -0.128 (inactive).

With MAP3K6 (UniProt O95382), the log2 fold change is 0.026 (inactive).

On to METTL21A (UniProt Q8WXB1), for which the log2 fold change was 0.004 (inactive).

Compound in another assay: COc1cc2nc(-c3cc(F)ccc3O)nc(N[C@@H]3CNC[C@H]3C(C)(C)O)c2cc1OC
The description is as above. A digest of the protocol:
as §1
LGALS3BP (UniProt Q08380): the log2 fold change was 0.092 (inactive).

MRPL22 (UniProt Q9NWU5): the log2 fold change was -0.052 (inactive).

Consider LEPROT (UniProt O15243), for which the log2 fold change is 0.022 (inactive).

Regarding KRIT1 (UniProt O00522), the log2 fold change was -0.055 (inactive).

On to LRP1 (UniProt Q07954), for which the log2 fold change is 0.034 (inactive).

On to KLHL12 isoform 2 (UniProt Q53G59), for which the log2 fold change was 0.086 (inactive).

MARCHF6 (UniProt O60337): the log2 fold change is 0.008 (inactive).

KIF18B (UniProt Q86Y91): the log2 fold change was 0.046 (inactive).

MCUB (UniProt Q9NWR8): the log2 fold change was -0.062 (inactive).

Take MMS22L (UniProt Q6ZRQ5): the log2 fold change is 0.055 (inactive).

As to LIMK1 (UniProt P53667), the log2 fold change was -0.203 (inactive).

As for MCMBP isoform 2 (UniProt Q9BTE3), the log2 fold change is -0.091 (inactive).

Consider MAP4K4 isoform 6 (UniProt O95819), for which the log2 fold change was -0.058 (inactive).

For the target KRAS isoform 2 (UniProt P01116), the log2 fold change is 0.019 (inactive).

With LY6E (UniProt Q16553), the log2 fold change is 0.016 (inactive).

Consider MAP4 isoform 5 (UniProt P27816), for which the log2 fold change is -0.028 (inactive).

In the case of LRRIQ1 (UniProt Q96JM4), the log2 fold change is -0.037 (inactive).

Consider MAP4K4 isoform 3 (UniProt O95819), for which the log2 fold change was 0.035 (inactive).

Regarding MINDY1 isoform 3 (UniProt Q8N5J2), the log2 fold change was 0.103 (inactive).

With MED28 (UniProt Q9H204), the log2 fold change is -0.024 (inactive).

Turning to MME (UniProt P08473), the log2 fold change is -0.018 (inactive).

In the case of LRRC7 (UniProt Q96NW7), the log2 fold change is -0.016 (inactive).

For KIF21A (UniProt H0YI78), the log2 fold change was 0.029 (inactive).

In the case of MAPK7 (UniProt Q13164), the log2 fold change was 0.157 (inactive).

On to METTL21A (UniProt Q8WXB1), for which the log2 fold change was 0.011 (inactive).

Compound in the next assay: COc1cc2ncnc(Nc3ccc(F)c(Cl)c3)c2cc1OCCCN1CCOCC1 [gefitinib]
The assay is described as above. The method in brief: as §1
On to LGALS3BP (UniProt Q08380), for which the log2 fold change is 0.019 (inactive).

In the case of MRPL22 (UniProt Q9NWU5), the log2 fold change was -0.051 (inactive).

MAPKAP1 (UniProt Q9BPZ7): the log2 fold change is 0.07 (inactive).

On to KRIT1 (UniProt O00522), for which the log2 fold change is 0.029 (inactive).

In the case of KLHL12 isoform 2 (UniProt Q53G59), the log2 fold change was -0.048 (inactive).

MEX3A (UniProt A1L020): the log2 fold change is 0.207 (inactive).

For MAPK12 (UniProt P53778), the log2 fold change is -0.057 (inactive).

Consider MRC2 (UniProt Q9UBG0), for which the log2 fold change is 0.046 (inactive).

Consider MARCHF6 (UniProt O60337), for which the log2 fold change was 0.019 (inactive).

With MCUB (UniProt Q9NWR8), the log2 fold change was -0.046 (inactive).

For the target MMS22L (UniProt Q6ZRQ5), the log2 fold change is 0.035 (inactive).

On to LIMK1 (UniProt P53667), for which the log2 fold change is 0.106 (inactive).

As to MCMBP isoform 2 (UniProt Q9BTE3), the log2 fold change was -0.082 (inactive).

On to LY6E (UniProt Q16553), for which the log2 fold change is -0.013 (inactive).

As to MAP4 isoform 5 (UniProt P27816), the log2 fold change was 0.039 (inactive).

In the case of MAP4K4 isoform 3 (UniProt O95819), the log2 fold change was -0.051 (inactive).

Consider MINDY1 isoform 3 (UniProt Q8N5J2), for which the log2 fold change was 0.134 (inactive).

As for MED28 (UniProt Q9H204), the log2 fold change was -0.217 (inactive).

Regarding MME (UniProt P08473), the log2 fold change is 0.066 (inactive).

For KIF21A (UniProt H0YI78), the log2 fold change is -0.1 (inactive).

Consider MAPK3 (UniProt H0YEX6), for which the log2 fold change was -0.016 (inactive).

For MAP3K6 (UniProt O95382), the log2 fold change is -0.022 (inactive).

For METTL21A (UniProt Q8WXB1), the log2 fold change is -0.028 (inactive).
